The nature of assay [1]: Nuclear factor erythroid 2-related factor 2/antioxidant responsive element (Nrf2/ARE) small molecule agonists: qHTS cell viability counter screen in human keratinocytes (AID 1919968; active = well fitted curve in the direction sought with a large enough effect in the repeat runs; an effect the other way counts as inactive or inconclusive; also: nearly all actives have a fitted effect of over 55% in size). The method in brief: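 Viability counter-screen: KeratinoSens reporter cells, DMSO-delivered compounds, 23 h at 37 C, CellTiter-Fluor fluorescence.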
A general note: qHTS replaces the single test concentration by a dilution series.

The nature of assay [2]: Nuclear factor erythroid 2-related factor 2/antioxidant responsive element (Nrf2/ARE) small molecule agonists: luciferase reporter gene qHTS assay in human keratinocytes (AID 1919969; also: nearly all actives have a fitted effect of over 35% in size; also: potency is read from the fitted curve at half-maximal effect). (In a reporter assay the amount or activity of a reporter protein is the signal.)
Assay [3] has as its target Gonadotropin-releasing hormone receptor (Homo sapiens) (UniProt P30968). In words: Human gonadotropin-releasing hormone receptor (GnRHR) small molecule agonists, calcium flux assay in GnRHR-HEK293 cells (AID 1920063). Also: nearly all actives have a fitted effect of over 35% in size. The method in brief: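 Tox21-format agonist screen using human GnRHR-expressing HEK293 cells and a fluorescent calcium dye; kinetic 3-min fluorescence reading after compound addition, 15-point concentration series run in triplicate.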
(In general: Calcium flux is commonly read through the fluorescence of an indicator in the cells.)

The target in assay [4] is KiSS-1 receptor (Homo sapiens) (UniProt Q969F8). In words: Human kisspeptin (KISS1R) small molecule agonists, calcium flux assay in KISS1R-HEK293 cells (AID 1920064; active = well fitted curve in the direction sought with a large enough effect in the repeat runs; an effect the other way counts as inactive or inconclusive). The method in brief: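 Intracellular calcium mobilization in KISS1R-HEK293 cells was recorded by fluorescence (Ex/Em 480/540) for 3 min following compound addition to cells pre-loaded 1 h with calcium dye.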

Assay [5] in a line: p53 small molecule agonists, cell-based qHTS assay with human liver microsomes: qHTS cell viability counter screen (AID 1963579). Also: nearly all actives have a fitted effect of over 45% in size. The essentials:
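p53RE-bla cells, 4,000/well, dosed 5 hours after plating, with human liver microsomes (0.5 mg/mL final) plus NADPH (0.5 mg/mL final), 16 hours at 37 C. Viability read as CellTiter-Glo luminescence after 30 min at room temperature.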

Assay [6] is described as follows: p53 small molecule agonists, cell-based qHTS assay with rat liver microsomes: qHTS cell viability counter screen (AID 1963580). Also: nearly all actives have a fitted effect of over 45% in size. The method in brief:
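In HCT-116 cells carrying a p53 response element-bla reporter, compounds were metabolically activated in situ by rat liver microsomes with NADPH over 16 h. Cell ATP content then served as the cytotoxicity measure.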

Assay [7] is described as follows: p53 small molecule agonists, cell-based qHTS assay: qHTS cell viability counter screen (AID 1963581). Also: nearly all actives have a fitted effect of over 45% in size. The essentials:
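Compounds are pinned onto HCT-116 p53RE-bla cells and left 16 h at 37 C. Following the reporter FRET read, ATP is quantified by CellTiter-Glo luminescence after 30 min at room temperature.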

Assay [8] concerns the target 5-hydroxytryptamine receptor 2A (Homo sapiens) (UniProt P28223). In words: 5-hydroxytryptamine receptor 2A (HTR2A) small molecule agonists, cell-based qHTS assay (AID 1963587). Also: nearly all actives have a fitted effect of over 30% in size. The essentials:
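HTR2A-CHO cells, plated 18 h at 37 C/5% CO2, dye-loaded 1 h at 37 C; compounds in DMSO added by pin tool (agonist mode). Intracellular calcium flux read as kinetic fluorescence on FDSS over 2 min at 1 s intervals.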

Assay [9] addresses Muscarinic acetylcholine receptor M1 (Homo sapiens) (UniProt P11229). Briefly: Cholinergic receptor muscarinic 1 (CHRM1) small molecule antagonists, cell-based qHTS assay (AID 1963588). Also: nearly all actives have a fitted effect of over 40% in size. The essentials:
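CHRM1-CHO calcium-flux assay, antagonist mode. Cells were seeded 18 h, dye-loaded 1 h at 37 C and given compound for 5 min at RT, then acetylcholine was added at 50nM. FDSS fluorescence was read 3 min; 15 concentrations, three runs.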

Assay [10] in a line: cAMP Responsive Elements (CRE) small molecule agonists, cell-based qHTS assay (AID 1963590). The essentials:
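FRET-based beta-lactamase readout (LiveBLAzer B/G, 2 h RT) quantified CRE activation in HEK 293T CRE-bla cells after 3 h treatment with DMSO-dissolved compounds.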

Assay [11] can be described thus: cAMP Responsive Elements (CRE) small molecule antagonists, cell-based qHTS assay (AID 1963591; active = well fitted inhibition curve with a large enough effect in the signal ratio in the repeat runs, not every such curve was filed as active; the % refers to the signal ratio). The essentials:
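qHTS in CRE-bla HEK 293T cells: compound in DMSO, then 0.25 uM NKH477 (final), 3 h at 37 °C/5% CO2; beta-lactamase FRET read-out after 2 h substrate incubation.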

Assay [12] concerns the target D(2) dopamine receptor (Homo sapiens) (UniProt P14416). Briefly: Dopamine D2 receptor (DRD2) small molecule agonists, cell-based qHTS assay (AID 1963594). Also: nearly all actives have a fitted effect of over 35% in size. The essentials:
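HEK293 cells stably expressing DRD2 were cultured 24 h at 37 C, then given Ro20-1724 (0.1 mM final) and compounds for 10 min at room temperature. NKH477 (200nM) was then added for 30 min. cAMP was read by HTRF.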

Assay [13] shares this target. In words: Dopamine D2 receptor (DRD2) small molecule antagonists, cell-based qHTS assay (AID 1963595; active = well fitted inhibition curve with a large enough effect in the signal ratio in the repeat runs, with a control signal flat; the % refers to the signal ratio). The method in brief:
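Human DRD2 antagonist qHTS measuring cAMP by HTRF. The cells are exposed to compound for 10 min, then to NKH477 (200 nM) and quinpirole (12 nM) for 30 min at RT, with Ro20-1724 (0.1 mM) present throughout.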

In assay [14] the target is Muscarinic acetylcholine receptor M1 (Homo sapiens) (UniProt P11229). In words: Cholinergic receptor muscarinic 1 (CHRM1) small molecule agonists, cell-based qHTS assay (AID 1963589). Also: nearly all actives have a fitted effect of over 35% in size. The essentials: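 Stable CHRM1-CHO cells (human receptor) were incubated 18 h, dye-loaded for 1 h at 37 C and exposed to test compounds for agonist activity, with calcium-dependent fluorescence followed kinetically.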

Assay [15] deals with Beta-2 adrenergic receptor (Homo sapiens) (UniProt P07550). Briefly: Adrenergic beta2 receptor (ADRB2) small molecule antagonists, cell-based qHTS assay (AID 1963592). Also: series mostly up to about 92 µM; nearly all actives have a fitted effect of over 50% in size. The method in brief: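 Cells (CHO, stable ADRB2 overexpression) incubated 18-20hr at 37C; compounds added from DMSO; agonist mix (1nM isoproterenol, 100uM IBMX, 25uM Ro-20-1724) added; 0.5hr RT; d2-cAMP and anti-cAMP-cryptate added; 1hr RT; 665/615 nm read.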

Assay [16] concerns the target 5-hydroxytryptamine receptor 2A (Homo sapiens) (UniProt P28223). Briefly: 5-hydroxytryptamine receptor 2A (HTR2A) small molecule antagonists, cell-based qHTS assay (AID 1963586). Also: nearly all actives have a fitted effect of over 45% in size. The method in brief: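 Antagonist-mode intracellular calcium assay: DOI (4 nM) added after 5 min compound pre-incubation at room temperature to dye-loaded HTR2A-CHO cells. Fluorescence followed for 3 min, sampled every second.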

Assay [17] has as its target Beta-2 adrenergic receptor (Homo sapiens) (UniProt P07550). Briefly: Adrenergic beta2 receptor (ADRB2) small molecule agonists, cell-based qHTS assay (AID 1963593).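 Also: CHO cells stably overexpressing human ADRB2.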 The method in brief:
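CHO cells stably over-expressing ADRB2 were plated overnight at 37C, then dosed with compounds plus a stimulation mix containing 100uM IBMX and 25uM Ro-20-1724 for 0.5hr at room temperature. cAMP was measured by HTRF competition, 1hr.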

Assay [18] is described as follows: G protein-coupled receptor (GPCR) small molecule agonists, calcium flux assay: HEK293 wild type cell line counter screen (AID 1920065). The method in brief: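 In this agonist-mode screen, ATP is the positive control and DMSO the vehicle. Cells grow 18 h before a 1 h dye incubation at 37 C; signal is taken at Ex/Em 480/540 over 3 min.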
Assay [19] in a line: p53 small molecule agonists, cell-based qHTS assay with rat liver microsomes (AID 1963578). The method in brief:
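p53RE-bla cells, 4,000/well, pre-incubated 5 h, then given compounds plus rat liver microsomes (0.5 mg/mL final) and NADPH (0.5 mg/mL final). Incubation 16 h at 37 C; beta-lactamase reporter read by LiveBLAzer fluorescence after 2 h at room temperature.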

Assay [20] is described as follows: p53 small molecule agonists, cell-based qHTS assay (AID 1963582; active = well fitted activation curve with a large enough effect in the signal ratio in the repeat runs, not every such curve was filed as active; the % refers to the signal ratio). The method in brief:
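Agonist activity was scored from beta-lactamase FRET fluorescence in p53RE-bla cells treated 16 h at 37 C with compounds in DMSO, substrate incubation being 2 h at room temperature.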

Values without a mark were called inactive. Inconclusive results are not listed. Activity calls are given as the source filed them. Unless noted, calls follow the shape of the full dose curve.
% is scaled to controls: 0 for no effect and ±100 for the full control effect.

Sequence of Muscarinic acetylcholine receptor M1 (Homo sapiens) (P11229 whole entry, looked up): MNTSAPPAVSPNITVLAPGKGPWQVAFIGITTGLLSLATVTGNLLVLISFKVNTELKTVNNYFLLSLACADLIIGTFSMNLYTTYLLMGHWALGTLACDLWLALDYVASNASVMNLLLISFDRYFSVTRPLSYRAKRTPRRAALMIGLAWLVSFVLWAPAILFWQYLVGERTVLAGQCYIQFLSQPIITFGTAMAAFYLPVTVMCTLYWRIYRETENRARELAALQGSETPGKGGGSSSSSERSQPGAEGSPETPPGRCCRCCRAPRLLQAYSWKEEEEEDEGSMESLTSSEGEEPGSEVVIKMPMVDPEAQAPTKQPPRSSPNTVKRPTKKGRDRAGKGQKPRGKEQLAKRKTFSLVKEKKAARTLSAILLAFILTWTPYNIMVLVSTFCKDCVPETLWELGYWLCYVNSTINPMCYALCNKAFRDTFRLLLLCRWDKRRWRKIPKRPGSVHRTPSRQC
Sequence of KiSS-1 receptor (Homo sapiens) (Q969F8 whole entry, looked up): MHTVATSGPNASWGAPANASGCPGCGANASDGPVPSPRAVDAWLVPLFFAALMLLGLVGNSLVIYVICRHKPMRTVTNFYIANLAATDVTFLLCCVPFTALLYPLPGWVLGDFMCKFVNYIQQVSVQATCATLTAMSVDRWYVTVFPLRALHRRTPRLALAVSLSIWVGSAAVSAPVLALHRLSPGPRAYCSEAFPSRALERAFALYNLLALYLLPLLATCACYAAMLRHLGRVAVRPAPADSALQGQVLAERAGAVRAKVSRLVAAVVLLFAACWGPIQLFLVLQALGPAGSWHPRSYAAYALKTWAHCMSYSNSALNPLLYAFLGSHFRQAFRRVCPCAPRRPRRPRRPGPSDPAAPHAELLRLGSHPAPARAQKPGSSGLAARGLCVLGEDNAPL
Sequence of D(2) dopamine receptor (Homo sapiens) (P14416 whole entry, looked up): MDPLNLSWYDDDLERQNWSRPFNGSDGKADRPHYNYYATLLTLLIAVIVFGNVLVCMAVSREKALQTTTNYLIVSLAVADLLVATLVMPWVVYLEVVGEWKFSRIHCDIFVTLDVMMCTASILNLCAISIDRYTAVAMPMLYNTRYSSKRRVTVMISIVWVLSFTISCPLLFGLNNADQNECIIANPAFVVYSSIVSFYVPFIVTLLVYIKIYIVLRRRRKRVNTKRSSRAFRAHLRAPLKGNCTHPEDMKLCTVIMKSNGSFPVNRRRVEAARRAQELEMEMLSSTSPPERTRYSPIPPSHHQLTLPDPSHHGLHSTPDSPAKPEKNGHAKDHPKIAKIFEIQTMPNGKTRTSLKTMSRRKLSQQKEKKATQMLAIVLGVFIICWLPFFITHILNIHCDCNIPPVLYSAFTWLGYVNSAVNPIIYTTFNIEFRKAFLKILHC
Sequence of Gonadotropin-releasing hormone receptor (Homo sapiens) (P30968 whole entry, looked up): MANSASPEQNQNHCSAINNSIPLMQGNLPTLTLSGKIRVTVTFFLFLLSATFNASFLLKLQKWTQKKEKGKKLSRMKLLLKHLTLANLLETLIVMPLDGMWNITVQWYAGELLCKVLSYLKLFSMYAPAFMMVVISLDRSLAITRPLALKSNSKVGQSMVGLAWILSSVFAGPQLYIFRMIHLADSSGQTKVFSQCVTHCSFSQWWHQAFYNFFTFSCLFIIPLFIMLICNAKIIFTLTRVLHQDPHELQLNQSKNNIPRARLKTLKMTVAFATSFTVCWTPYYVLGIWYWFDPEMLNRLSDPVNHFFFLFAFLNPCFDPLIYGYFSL
Sequence of Beta-2 adrenergic receptor (Homo sapiens) (P07550 whole entry, looked up): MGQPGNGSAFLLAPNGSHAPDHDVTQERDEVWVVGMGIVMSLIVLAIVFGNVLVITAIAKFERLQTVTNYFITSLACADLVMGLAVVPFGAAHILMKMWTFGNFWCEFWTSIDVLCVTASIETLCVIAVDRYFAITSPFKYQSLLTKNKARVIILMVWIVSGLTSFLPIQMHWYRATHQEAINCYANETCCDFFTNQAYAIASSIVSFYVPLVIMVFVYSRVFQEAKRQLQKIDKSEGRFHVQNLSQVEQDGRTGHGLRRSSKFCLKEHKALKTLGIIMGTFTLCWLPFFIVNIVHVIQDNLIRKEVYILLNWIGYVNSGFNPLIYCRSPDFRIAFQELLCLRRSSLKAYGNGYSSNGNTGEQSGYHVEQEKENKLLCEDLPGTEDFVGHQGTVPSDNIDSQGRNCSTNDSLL
Sequence of 5-hydroxytryptamine receptor 2A (Homo sapiens) (P28223 whole entry, looked up): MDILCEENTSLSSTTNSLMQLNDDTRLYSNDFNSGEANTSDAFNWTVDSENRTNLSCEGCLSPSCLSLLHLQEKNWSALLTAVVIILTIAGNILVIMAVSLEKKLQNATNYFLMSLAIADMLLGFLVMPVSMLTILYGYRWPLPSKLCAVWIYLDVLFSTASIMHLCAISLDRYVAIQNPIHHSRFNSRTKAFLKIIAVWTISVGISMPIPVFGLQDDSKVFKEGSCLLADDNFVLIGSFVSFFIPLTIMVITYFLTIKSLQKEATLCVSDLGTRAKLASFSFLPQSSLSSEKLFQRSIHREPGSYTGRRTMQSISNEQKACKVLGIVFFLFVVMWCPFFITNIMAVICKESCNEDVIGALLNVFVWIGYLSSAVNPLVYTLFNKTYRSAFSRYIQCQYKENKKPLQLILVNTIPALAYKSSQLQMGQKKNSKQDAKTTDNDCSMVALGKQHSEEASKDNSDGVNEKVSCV

Regarding `COC(=O)C1=C(C)NC(C)=C(C(=O)OC(C)C)C1c1cccc2nonc12` (stereo unspecified), the Potency result in assay [1], in assay [2], in assay [3], in assay [4], in [5] and in assay [6] was “inactive” each time. For the same compound, the Potency entry in [7], in assay [8], in assay [9], in assay [10], in assay [11] and in [12] was “inactive” throughout. The Potency entry in [13] was “inactive”.
As to `COc1cc(C(C)C)c2c(c1)S(=O)(=O)N(COc1cc(=O)n3cccc(OCCN4CCCCC4)c3n1)C2=O`, the values for the activity change, negative = cytotoxicity in assay [1], in assay [6] and in assay [7] were -10.3% [at 19 µM], -0.988% [at 13.5 µM] and -1.9% [at 13.5 µM], respectively. The Potency in assay [2] is 2910 nM (active). In [3], the activity change was -0.424% [at 11.8 µM, stronger effect = higher value]. For the same compound, the activation was -3.13% [at 15.8 µM] in assay [4], -1.78% [at 15.9 µM] in assay [8], -0.958% [at 15.8 µM] in assay [14] and -15.5% [at 19 µM] in [12]. In assay [9], the activity, negative = inhibition was -3.39% [at 12.6 µM]. For the same compound, the activity change, negative = inhibition in [15] is 1.57% [at 19 µM].
Take `O/N=C/C=N/O`: the Potency entry in [1], in [2], in [3], in assay [4], in assay [5] and in assay [6] was “inactive” each time. In addition, the Potency entry in [7], in assay [16], in [8], in assay [9], in assay [14] and in assay [10] was “inactive” in each case. Moreover, the Potency entry in assay [11], in assay [15], in [17], in [12] and in assay [13] was “inactive” in each case.
As to `C=COCCOCCOC=C`, the Potency result in assay [1], in [2], in assay [3], in [18], in assay [19] and in assay [5] was “inactive” in each case. For the same compound, the Potency entry in assay [6], in [7], in [20], in [16], in [8] and in assay [9] was “inactive” in each case. Besides, the Potency result in [14], in assay [10], in assay [11], in assay [15], in [17] and in [12] was “inactive” throughout. Moreover, the Potency result in [13] is “inactive”.
For the compound `CC(C)OC(=O)CCC(=O)OC(C)C`, the Potency entry in assay [1], in [2], in [3], in assay [4], in assay [6] and in assay [7] was “inactive” each time. In addition, the Potency entry in assay [20], in assay [16], in assay [8], in [9], in [14] and in assay [10] was “inactive” in each case. In addition, the Potency entry in assay [11], in [15], in assay [12] and in [13] was “inactive” each time.
Regarding `CCCCCCCCCCCCCOC(=O)CCSCCC(=O)OCCCCCCCCCCCCC`, the activity change, negative = cytotoxicity was -1.71% [at 19 µM] in assay [1], -3.75% [at 13.5 µM] in assay [5], -0.0386% [at 13.5 µM] in assay [6] and -3.06% [at 13.5 µM] in assay [7]. The activity, positive = activation in [2] is 4.84% [at 19 µM]. Besides, in [3], the activity change is 1.53% [at 11.8 µM, stronger effect = higher value]. Moreover, the activation in assay [4] is 1.75% [at 15.8 µM]; in [10] it was -0.927% [at 19 µM]. Further, the activity, negative = inhibition is 1.85% [at 12.7 µM] in [16] and 18% [at 12.6 µM] in assay [9]. In addition, the figures for the activity change, negative = inhibition in assay [11], in assay [15] and in assay [13] were -14% [at 18.9 µM], -0.103% [at 19 µM] and -7.07% [at 18.9 µM], respectively.
As for `COc1cccc2sc(N)nc12`, the Potency entry in [1], in [2], in assay [3], in assay [4], in assay [5] and in assay [6] was “inactive” each time. In addition, the Potency result in assay [7], in [16], in assay [9], in [14], in assay [10] and in assay [15] was “inactive” each time. Moreover, the Potency entry in assay [12] and in assay [13] was “inactive” in each case.
Regarding `O=C(Cl)c1ccc(F)c(Cl)c1`, the Potency result in [1], in assay [2], in assay [3], in assay [18], in assay [19] and in assay [5] was “inactive” throughout. Further, the Potency result in assay [6], in assay [7], in [20], in assay [16], in [8] and in assay [9] was “inactive” each time. Besides, the Potency result in [14], in [10], in assay [11], in assay [15], in assay [12] and in [13] was “inactive” each time.
